Assay results from PubChem BioAssay AID1159580 (chemical genetic matrix, 2015).
In all, about 5,500 compounds went through this assay and about 2,000 (36%) were called active. Another 18% or so got no clear call; they are omitted. No stated cut-off is given here; in the data, active means normalized growth mostly below about 0.91 (no sharp cut-off); inconclusive means no clear call, values can overlap the other calls; inactive means mostly above about 0.92. The list shows a part of the results.

Experiment: chemical genetic growth profiling, strain panel (AID 1159580);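 further: tested at 20 µM; growth read once vehicle control cultures reached saturation at 30 °C; 1 = growth at the plate median or of vehicle wells; lower values mean less growth of the strain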
Conditions: growth OD

Measured: normalized growth

CC(=O)OCC(=O)[C@@]1(O)[C@H](OC(C)=O)CC2C3CCC4=CC(=O)C=C[C@]4(C)[C@@]3(F)[C@@H](O)C[C@@]21C (some centres not stated)
inactive: S. cerevisiae deletion strains, locus YJR066W, strain TOR1, hits give low values 0.935 | S. cerevisiae deletion strains, locus YKL009W, strain mrt4, hits give low values 0.993 | S. cerevisiae deletion strains, locus YKL068W, hits give low values 0.994 | S. cerevisiae deletion strains, locus YKL085W, strain MDH1 (second series), hits give low values 1 | S. cerevisiae deletion strains, locus YKL085W, strain MDH1, hits give low values 1 | S. cerevisiae deletion strains, locus YKL160W, strain elf1, hits give low values 1.02 | S. cerevisiae deletion strains, locus YKL190W, strain CNB1, hits give low values 0.996 | S. cerevisiae deletion strains, locus YKR001C, strain vps1, hits give low values 0.999 | S. cerevisiae deletion strains, locus YKR026C, strain gcn3, hits give low values 0.993 | S. cerevisiae deletion strains, locus YKR091W, strain srl3, hits give low values 0.986 | S. cerevisiae deletion strains, locus YLL001W, strain dnm1, hits give low values 1.03 | S. cerevisiae deletion strains, locus YLL026W, hits give low values 1 | S. cerevisiae deletion strains, locus YLL041C, strain sdh2, hits give low values 0.985 | S. cerevisiae deletion strains, locus YLR027C, strain aat2, hits give low values 1.01 | S. cerevisiae deletion strains, locus YLR039C, strain RIC1, hits give low values 0.995 | S. cerevisiae deletion strains, locus YLR058C, strain SHM2, hits give low values 0.98 | S. cerevisiae deletion strains, locus YLR102C, strain apc9, hits give low values 0.999 | S. cerevisiae deletion strains, locus YLR113W, strain HOG1, hits give low values 0.98 | S. cerevisiae deletion strains, locus YLR221C, strain rsa3, hits give low values 0.956 | S. cerevisiae deletion strains, locus YLR258W, strain gsy2, hits give low values 0.982 | S. cerevisiae deletion strains, locus YLR262C, strain YPT6 (second series), hits give low values 1.01 | S. cerevisiae deletion strains, locus YLR262C, strain YPT6, hits give low values 0.974 | S. cerevisiae deletion strains, locus YLR268W, strain sec22, hits give low values 1.06 | S. cerevisiae deletion strains, locus YLR320W, strain mms22, hits give low values 0.97 | S. cerevisiae deletion strains, locus YLR330W, strain CHS5, hits give low values 0.993 | S. cerevisiae deletion strains, locus YLR342W, strain FKS1 (second series), hits give low values 1.01 | S. cerevisiae deletion strains, locus YLR342W, strain FKS1, hits give low values 1.02 | S. cerevisiae deletion strains, locus YLR357W, strain rsc2, hits give low values 0.974 | S. cerevisiae deletion strains, locus YLR370C, strain arc18, hits give low values 0.99 | S. cerevisiae deletion strains, locus YLR371W, strain rom2, hits give low values 0.983 | S. cerevisiae deletion strains, locus YLR384C, strain iki3, hits give low values 0.996 | S. cerevisiae deletion strains, locus YLR418C, strain cdc73, hits give low values 1 | S. cerevisiae deletion strains, locus YML016C, strain PPZ1, hits give low values 0.996 | S. cerevisiae deletion strains, locus YML032C, strain rad52, hits give low values 1.01 | S. cerevisiae deletion strains, locus YML120C, strain ndi1, hits give low values 1 | S. cerevisiae deletion strains, locus YML124C, strain tub3, hits give low values 0.991 | S. cerevisiae deletion strains, locus YMR058W, strain fet3, hits give low values 0.991 | S. cerevisiae deletion strains, locus YMR078C, strain ctf18, hits give low values 0.987 | S. cerevisiae deletion strains, locus YMR125W, strain sto1, hits give low values 0.983 | S. cerevisiae deletion strains, locus YMR129W, hits give low values 0.967 | S. cerevisiae deletion strains, locus YMR205C, strain PFK2, hits give low values 1.02 | S. cerevisiae deletion strains, locus YMR223W, strain ubp8, hits give low values 0.98 | S. cerevisiae deletion strains, locus YMR231W, strain pep5, hits give low values 1 | S. cerevisiae deletion strains, locus YMR263W, strain SAP30, hits give low values 0.991 | S. cerevisiae deletion strains, locus YMR307W, strain GAS1, hits give low values 1 | S. cerevisiae deletion strains, locus YNL067W, strain RPL9B, hits give low values 0.998 | S. cerevisiae deletion strains, locus YNL071W, strain lat1, hits give low values 0.974 | S. cerevisiae deletion strains, locus YNL183C, strain NPR1, hits give low values 0.949 | S. cerevisiae deletion strains, locus YNL209W, strain ssb2, hits give low values 0.986 | S. cerevisiae deletion strains, locus YNL233W, strain BNI4, hits give low values 0.986 | S. cerevisiae deletion strains, locus YNL248C, strain rpa49, hits give low values 0.937 | S. cerevisiae deletion strains, locus YNL250W, strain rad50, hits give low values 0.985 | S. cerevisiae deletion strains, locus YNL271C, strain bni1, hits give low values 0.997 | S. cerevisiae deletion strains, locus YNL298W, strain CLA4, hits give low values 1 | S. cerevisiae deletion strains, locus YNL307C, strain MCK1, hits give low values 0.998 | S. cerevisiae deletion strains, locus YNL322C, strain KRE1 (second series), hits give low values 0.998 | S. cerevisiae deletion strains, locus YNR049C, strain mso1, hits give low values 0.979 | S. cerevisiae deletion strains, locus YNR052C, strain pop2, hits give low values 1 | S. cerevisiae deletion strains, locus YOL006C, strain TOP1, hits give low values 0.959 | S. cerevisiae deletion strains, locus YOL012C, strain htz1 1.14 | S. cerevisiae deletion strains, locus YOL147C, strain pex11, hits give low values 0.994 | S. cerevisiae deletion strains, locus YOR001W, strain rrp6, hits give low values 1 | S. cerevisiae deletion strains, locus YOR061W, strain CKA2, hits give low values 0.963 | S. cerevisiae deletion strains, locus YOR069W, strain VPS5, hits give low values 0.993 | S. cerevisiae deletion strains, locus YOR070C, strain gyp1, hits give low values 0.989 | S. cerevisiae deletion strains, locus YOR080W, strain dia2, hits give low values 0.997 | S. cerevisiae deletion strains, locus YOR083W, strain WHI5, hits give low values 1.01 | S. cerevisiae deletion strains, locus YOR106W, strain vam3, hits give low values 1.02 | S. cerevisiae deletion strains, locus YOR136W, strain idh2, hits give low values 0.981 | S. cerevisiae deletion strains, locus YOR144C, strain elg1, hits give low values 0.998 | S. cerevisiae deletion strains, locus YOR184W, strain ser1, hits give low values 0.986 | S. cerevisiae deletion strains, locus YOR231W, strain MKK1, hits give low values 0.982 | S. cerevisiae deletion strains, locus YOR265W, strain rbl2, hits give low values 0.982 | S. cerevisiae deletion strains, locus YOR270C, strain vph1, hits give low values 0.973 | S. cerevisiae deletion strains, locus YOR290C, strain snf2, hits give low values 0.952 | S. cerevisiae deletion strains, locus YOR316C, strain cot1, hits give low values 0.993 | S. cerevisiae deletion strains, locus YPL051W, strain arl3, hits give low values 1.01 | S. cerevisiae deletion strains, locus YPL078C, strain atp4, hits give low values 1.02 | S. cerevisiae deletion strains, locus YPL106C, strain sse1, hits give low values 0.982 | S. cerevisiae deletion strains, locus YPL240C, strain hsp82, hits give low values 1 | S. cerevisiae deletion strains, locus YPL256C, strain CLN2, hits give low values 0.969 | S. cerevisiae deletion strains, locus YPR119W, strain clb2, hits give low values 0.998 | S. cerevisiae deletion strains, locus YPR141C, strain kar3, hits give low values 0.982 | S. cerevisiae deletion strains, locus YPR163C, strain tif3, hits give low values 0.985 | S. cerevisiae deletion strains, locus YPR167C, strain met16, hits give low values 0.992 | S. cerevisiae deletion strains, strain wtn01, hits give low values 1 | S. cerevisiae strains, strain wild type, hits give low values 0.983
